Results: ChEMBL document CHEMBL3988442, “University of Dundee, Small-Polar-MMV Screening Library” (2021)
For some assays here: Entries with a potency or affinity are not part of this list.

Key:
Design in all cases: scale not given: direction of the effect not stated beside the values
[1] = target: Protein translocase subunit SecA (Escherichia coli (strain K12)) (UniProt P10408); test: Assay to Identify E. coli SecA ATPase Inhibitors; assay type: functional; settings: 30 µM
[2] = target: T1, Ubiquitin-activating enzyme e1, putative (Leishmania donovani (strain BPK282A1)) (UniProt E9BSI1); test: Leishmania donovani Ubiquitin Activating Enzyme (LdE1); assay type: functional; settings: 30 µM
T1 sequence (whole entry): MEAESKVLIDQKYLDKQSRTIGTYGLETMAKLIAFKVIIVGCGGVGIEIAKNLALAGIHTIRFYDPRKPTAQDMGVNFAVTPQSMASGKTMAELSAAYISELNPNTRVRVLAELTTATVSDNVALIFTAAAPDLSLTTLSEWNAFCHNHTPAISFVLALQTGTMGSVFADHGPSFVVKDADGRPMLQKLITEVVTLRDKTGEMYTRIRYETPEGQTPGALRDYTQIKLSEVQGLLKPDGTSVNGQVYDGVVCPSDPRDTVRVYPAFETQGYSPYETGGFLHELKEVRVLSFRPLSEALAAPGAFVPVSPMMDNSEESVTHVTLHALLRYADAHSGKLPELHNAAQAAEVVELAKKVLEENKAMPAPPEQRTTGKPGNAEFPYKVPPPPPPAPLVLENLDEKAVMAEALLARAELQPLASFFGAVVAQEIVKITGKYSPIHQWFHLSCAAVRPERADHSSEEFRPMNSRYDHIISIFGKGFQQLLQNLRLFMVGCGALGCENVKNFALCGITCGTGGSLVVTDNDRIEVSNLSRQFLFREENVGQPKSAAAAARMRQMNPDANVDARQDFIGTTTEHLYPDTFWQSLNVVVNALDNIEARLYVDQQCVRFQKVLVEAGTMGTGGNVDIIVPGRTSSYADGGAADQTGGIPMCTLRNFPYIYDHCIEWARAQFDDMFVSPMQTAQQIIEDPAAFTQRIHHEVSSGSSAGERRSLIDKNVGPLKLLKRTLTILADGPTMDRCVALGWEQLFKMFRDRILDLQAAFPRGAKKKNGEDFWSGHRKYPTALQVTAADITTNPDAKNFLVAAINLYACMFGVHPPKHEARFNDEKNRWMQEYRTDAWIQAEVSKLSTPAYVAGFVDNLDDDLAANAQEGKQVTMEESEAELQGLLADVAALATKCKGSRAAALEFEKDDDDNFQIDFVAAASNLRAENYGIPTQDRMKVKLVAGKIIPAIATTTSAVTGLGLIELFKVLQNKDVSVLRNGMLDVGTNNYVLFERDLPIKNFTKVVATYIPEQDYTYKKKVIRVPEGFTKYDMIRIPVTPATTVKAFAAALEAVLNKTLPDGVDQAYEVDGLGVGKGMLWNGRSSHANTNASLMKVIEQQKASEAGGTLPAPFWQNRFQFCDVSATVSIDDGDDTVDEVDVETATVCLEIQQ

[3] = target: AMP-activated protein kinase, AMPK (Homo sapiens) (UniProt P54646+O43741+P54619+Q9UGJ0+Q9Y478+Q13131+Q9UGI9); test: AMP-dependent Kinase enzyme assay. An in vitro enzyme assay that detects ADP turnover that is directly proportional to AMPK activity. This uses naive AMPK that is activated during the assay with MK-8722; assay type: functional; settings: 30 µM
[4] = target: Sialic acid-binding Ig-like lectin 9 (Homo sapiens) (UniProt Q9Y336); test: Hs-Siglec9 ALPHAscreen SOP 20170721; settings: 10 µM
Trypanosoma cruzi = test: Trypanosoma cruzi phosphomannomutase and mannose-1-phosphate guanylyltransferase assay; assay type: functional; settings: 10 µM
[5] = target: T2, Arginase-2, mitochondrial (Homo sapiens) (UniProt P78540); test: in vitro enzyme assay to detect the production of urea directly proportional to the activity of Arginase II; assay type: functional; settings: 33.3 µM; also: in the data most compounds retested in dose-response had high values
T2 sequence (whole entry): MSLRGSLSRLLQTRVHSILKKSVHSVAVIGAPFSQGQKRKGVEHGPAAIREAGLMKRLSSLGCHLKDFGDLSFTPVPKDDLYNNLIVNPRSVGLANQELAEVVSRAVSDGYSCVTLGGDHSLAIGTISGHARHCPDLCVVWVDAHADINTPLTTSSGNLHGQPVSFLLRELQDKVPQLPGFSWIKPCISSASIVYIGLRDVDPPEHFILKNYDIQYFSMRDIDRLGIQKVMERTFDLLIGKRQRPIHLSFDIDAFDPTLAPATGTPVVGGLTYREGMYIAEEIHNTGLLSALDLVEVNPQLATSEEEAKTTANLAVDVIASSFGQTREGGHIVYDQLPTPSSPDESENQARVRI

[6] = target: T3, Proteasome subunit beta (Trypanosoma cruzi) (UniProt O96673); test: Trypanosoma cruzi proteasome chymotrypsin-like activity (TcProtChymo) assay.; also: in the data most compounds retested in dose-response had high values; assay type: functional; settings: 9.37 µM
T3 sequence (whole entry): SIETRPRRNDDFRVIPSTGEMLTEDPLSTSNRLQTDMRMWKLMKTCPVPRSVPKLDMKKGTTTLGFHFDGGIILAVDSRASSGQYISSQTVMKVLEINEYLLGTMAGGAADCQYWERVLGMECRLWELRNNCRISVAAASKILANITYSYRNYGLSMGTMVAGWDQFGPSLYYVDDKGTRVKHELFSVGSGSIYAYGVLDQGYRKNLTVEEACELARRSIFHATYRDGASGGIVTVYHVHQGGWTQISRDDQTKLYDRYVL

Homo sapiens = species: Homo sapiens; test: To identify inhibition of the IFN signalling (Jak-Stat) pathway via expression of an eGFP reporter gene under the control of an IFN-stimulated response element (ISRE) containing MxA promoter.; assay type: functional; settings: 30 µM
[7] = target: T4, Tyrosyl-tRNA synthetase, putative (Trypanosoma cruzi (strain CL Brener)) (UniProt Q4DSP6); test: Trypanosoma cruzi tyrosyl tRNA synthetase (TcYRS) _High Tyrosine SOP; assay type: functional; settings: 30 µM; also: in the data most compounds retested in dose-response had high values
T4 sequence (whole entry): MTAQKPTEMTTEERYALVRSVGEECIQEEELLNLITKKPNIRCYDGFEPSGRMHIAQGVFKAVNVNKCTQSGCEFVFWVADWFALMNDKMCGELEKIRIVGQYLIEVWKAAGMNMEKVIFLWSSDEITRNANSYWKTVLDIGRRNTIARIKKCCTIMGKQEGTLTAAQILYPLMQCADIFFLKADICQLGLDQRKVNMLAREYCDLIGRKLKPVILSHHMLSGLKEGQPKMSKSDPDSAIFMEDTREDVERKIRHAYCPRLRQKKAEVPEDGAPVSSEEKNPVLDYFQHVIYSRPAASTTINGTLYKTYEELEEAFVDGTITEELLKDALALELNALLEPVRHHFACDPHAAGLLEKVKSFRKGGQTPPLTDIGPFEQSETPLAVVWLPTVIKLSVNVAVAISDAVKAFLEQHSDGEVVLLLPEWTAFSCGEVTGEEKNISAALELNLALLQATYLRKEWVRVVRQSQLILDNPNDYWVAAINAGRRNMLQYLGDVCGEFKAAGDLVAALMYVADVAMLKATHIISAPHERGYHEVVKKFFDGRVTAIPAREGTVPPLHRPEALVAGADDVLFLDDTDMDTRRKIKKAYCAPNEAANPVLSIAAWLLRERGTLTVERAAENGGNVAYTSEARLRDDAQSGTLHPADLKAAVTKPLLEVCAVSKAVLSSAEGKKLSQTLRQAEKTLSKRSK

[8] = target: T4, Tyrosyl-tRNA synthetase, putative (Trypanosoma cruzi (strain CL Brener)); test: Trypanosoma cruzi tyrosyl tRNA synthetase (TcYRS) SOP; assay type: functional; settings: 30 µM
[9] = target: Chromo domain-containing protein 1 (Saccharomyces cerevisiae (strain ATCC 204508 / S288c) (Baker's yeast)) (UniProt P32657); test: ScCHD-1 Enzyme Inhibition Assay; assay type: functional; settings: 30 µM; also: in the data most compounds retested in dose-response had high values
Sequence of Chromo domain-containing protein 1 (Saccharomyces cerevisiae (strain ATCC 204508 / S288c) (Baker's yeast)) (P32657 whole entry, the tested form may be a part): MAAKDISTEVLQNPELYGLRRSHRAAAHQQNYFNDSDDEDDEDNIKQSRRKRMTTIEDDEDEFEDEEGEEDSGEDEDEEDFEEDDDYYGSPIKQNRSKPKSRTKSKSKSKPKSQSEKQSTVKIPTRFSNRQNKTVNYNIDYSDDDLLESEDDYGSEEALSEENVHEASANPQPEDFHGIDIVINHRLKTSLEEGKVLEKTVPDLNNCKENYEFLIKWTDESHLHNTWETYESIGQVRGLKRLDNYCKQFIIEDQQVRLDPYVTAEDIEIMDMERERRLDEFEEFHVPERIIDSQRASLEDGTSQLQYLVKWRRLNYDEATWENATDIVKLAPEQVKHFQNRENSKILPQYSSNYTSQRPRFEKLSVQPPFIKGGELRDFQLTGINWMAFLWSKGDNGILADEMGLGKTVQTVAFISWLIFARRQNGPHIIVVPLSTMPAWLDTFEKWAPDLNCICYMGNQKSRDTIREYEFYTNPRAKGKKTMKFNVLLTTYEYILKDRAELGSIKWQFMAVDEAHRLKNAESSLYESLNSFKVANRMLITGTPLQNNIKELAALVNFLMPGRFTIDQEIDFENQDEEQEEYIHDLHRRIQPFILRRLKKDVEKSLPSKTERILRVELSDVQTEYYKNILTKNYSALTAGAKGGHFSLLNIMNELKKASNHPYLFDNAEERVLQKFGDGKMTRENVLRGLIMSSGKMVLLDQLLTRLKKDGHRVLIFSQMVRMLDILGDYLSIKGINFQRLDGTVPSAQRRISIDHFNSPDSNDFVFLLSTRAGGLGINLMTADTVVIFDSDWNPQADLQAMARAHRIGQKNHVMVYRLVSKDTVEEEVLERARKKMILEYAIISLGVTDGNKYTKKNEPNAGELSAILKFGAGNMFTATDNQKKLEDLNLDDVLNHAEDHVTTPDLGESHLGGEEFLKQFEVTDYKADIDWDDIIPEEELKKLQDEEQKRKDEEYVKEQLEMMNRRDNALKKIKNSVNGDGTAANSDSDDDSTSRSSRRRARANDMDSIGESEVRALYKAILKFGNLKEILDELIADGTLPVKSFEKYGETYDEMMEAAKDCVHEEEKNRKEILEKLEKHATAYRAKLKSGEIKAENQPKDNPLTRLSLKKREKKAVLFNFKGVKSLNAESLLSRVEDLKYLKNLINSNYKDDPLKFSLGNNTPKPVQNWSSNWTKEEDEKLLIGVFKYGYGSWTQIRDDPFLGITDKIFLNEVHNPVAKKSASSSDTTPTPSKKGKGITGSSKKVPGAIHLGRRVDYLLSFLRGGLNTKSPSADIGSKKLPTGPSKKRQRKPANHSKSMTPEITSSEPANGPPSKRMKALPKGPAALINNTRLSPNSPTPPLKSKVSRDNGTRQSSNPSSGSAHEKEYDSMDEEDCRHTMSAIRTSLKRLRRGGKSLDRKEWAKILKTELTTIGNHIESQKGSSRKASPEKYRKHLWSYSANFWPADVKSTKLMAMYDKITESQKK

Sequence of Protein translocase subunit SecA (Escherichia coli (strain K12)) (P10408 whole entry): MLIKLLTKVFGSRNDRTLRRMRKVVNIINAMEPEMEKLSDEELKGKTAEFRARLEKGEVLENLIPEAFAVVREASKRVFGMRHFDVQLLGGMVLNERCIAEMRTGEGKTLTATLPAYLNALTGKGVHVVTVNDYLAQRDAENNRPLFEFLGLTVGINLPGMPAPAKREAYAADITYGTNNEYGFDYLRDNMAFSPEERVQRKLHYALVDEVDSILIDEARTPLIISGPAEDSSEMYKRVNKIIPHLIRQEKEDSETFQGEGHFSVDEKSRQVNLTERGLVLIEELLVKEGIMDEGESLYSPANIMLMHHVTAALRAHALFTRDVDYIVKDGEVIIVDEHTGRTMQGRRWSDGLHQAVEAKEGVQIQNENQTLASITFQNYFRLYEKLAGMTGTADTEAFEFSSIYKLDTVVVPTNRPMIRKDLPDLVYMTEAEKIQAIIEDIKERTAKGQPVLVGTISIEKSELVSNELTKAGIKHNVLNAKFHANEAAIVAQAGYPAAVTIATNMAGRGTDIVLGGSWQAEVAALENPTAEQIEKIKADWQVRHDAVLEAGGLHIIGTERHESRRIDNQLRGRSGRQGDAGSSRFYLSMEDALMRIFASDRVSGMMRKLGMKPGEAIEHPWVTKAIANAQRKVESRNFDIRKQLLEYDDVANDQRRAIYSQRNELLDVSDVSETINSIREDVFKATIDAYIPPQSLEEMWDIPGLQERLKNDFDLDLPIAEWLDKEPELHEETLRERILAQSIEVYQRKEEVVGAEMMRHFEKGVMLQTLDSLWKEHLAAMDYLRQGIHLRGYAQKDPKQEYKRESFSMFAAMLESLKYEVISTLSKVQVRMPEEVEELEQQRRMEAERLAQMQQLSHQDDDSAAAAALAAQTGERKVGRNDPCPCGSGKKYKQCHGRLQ
Sequence of Sialic acid-binding Ig-like lectin 9 (Homo sapiens) (Q9Y336 whole entry): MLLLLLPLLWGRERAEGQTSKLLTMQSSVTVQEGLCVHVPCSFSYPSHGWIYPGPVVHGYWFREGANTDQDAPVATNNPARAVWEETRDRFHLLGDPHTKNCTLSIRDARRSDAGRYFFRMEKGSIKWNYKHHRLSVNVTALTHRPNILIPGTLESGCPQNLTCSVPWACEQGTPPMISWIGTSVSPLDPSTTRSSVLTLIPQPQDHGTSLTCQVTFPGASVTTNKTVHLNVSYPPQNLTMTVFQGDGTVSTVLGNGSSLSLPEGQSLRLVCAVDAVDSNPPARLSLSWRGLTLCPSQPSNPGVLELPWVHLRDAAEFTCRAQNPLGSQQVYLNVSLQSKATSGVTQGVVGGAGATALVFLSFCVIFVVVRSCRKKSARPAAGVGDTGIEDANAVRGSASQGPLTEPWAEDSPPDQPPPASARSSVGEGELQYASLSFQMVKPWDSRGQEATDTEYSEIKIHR

Structure (SMILES) | Percent Effect [1] | Percent Effect [2] | Percent Effect [3] | Percent Effect [4] | Percent Effect (Trypanosoma cruzi) | Percent Effect [5] | Percent Effect [6] | Percent Effect (Homo sapiens) | Percent Effect [7] | Percent Effect [8] | Percent Effect [9]
OC(COCc1ccccc1Cl)CN1CC(n2cccn2)C1 (stereo not given) | 1.1% | -15.8% | 3.43% | -0.349% | -1.5% | 6.9% | 14.5% | 9.39% | 4.41% | 0% | -9.18%
Cc1nn(C)c2c(N3CCN(C(=O)C4CCC4)CC3)ncnc12 | -0.898% | 9.33% | 2.37% | -1.34% | -6.48% | -2.99% | 13.7% | 14.9% | -15.9% | 15.4% | -9.22%
CC(=O)c1ccc(C(=O)NCCCOC(C)c2ccccc2)s1 (stereo not given) | -1.12% | 7.89% | 0.104% | -8.61% | 1.07% | -8.28% | 13.9% | 21.8% | -3.19% | 10.4% | -1.78%
COc1ccccc1CNC(=O)Cn1ncc2c1c(C)nn2C | -2.51% | 6.67% | 1.32% | 6.52% | -7.86% | -15% | 12.8% | -0.504% | 5.29% | 7.69% | -9.43%
Cc1cc(C[S+]([O-])CC(=O)Nc2c(C)cccc2C)no1 (stereo not given) | -7.01% | 18.2% | 15.8% | 7.26% | 0.187% | 4.63% | 2.03% | 5.44% | 8.74% | 9.76% | -3.01%
CC(C)OCCOCc1cccc(NC(=O)NCc2ccncc2)c1 | 2.27% | 13% | -7.84% | -0.138% | -0.295% | -11% | 11.5% | 30.4% | 6.45% | 13.6% | -2.65%
CC(C)Oc1ccccc1C1CC(=O)Nc2c1cnn2C (stereo not given) | -2.1% | -15.8% | 7.56% | 5.91% | -3.21% | -7.1% | 15.6% | 15.6% | -2.13% | 2.6% | -0.488%
CC(=O)c1cccc(OCCCC(=O)N(C)CCc2ccncc2)c1 | -2.19% | 8.11% | -3.93% | 2.37% | 3.67% | -1.91% | 16.4% | 16.1% | 8.99% | 17.1% | -2.34%
CCn1ncc2c1CCCC2NCc1cc(Cl)c(OC)c(OC)c1 (stereo not given) | -5.26% | 12.7% | -8.16% | 14.8% | 3.31% | 3.04% | -0.901% | 66.8% | 9.36% | 21.5% | -6.2%
CCc1ccc(C2CCCCCN2Cc2nc(CCOC)no2)o1 (stereo not given) | -1.49% | 2.6% | 3.4% | 5.24% | 3.05% | -9.65% | 16.5% | 19.7% | -14% | -18.5% | -9.18%
